Screening results (PubChem BioAssay)
Six1-Eya2 inh: qHTS Assay for Inhibitors of the Six1/Eya2 Interaction | AID 651725, 2012 | hit rate 0.56% among 360,000 | Homeobox protein SIX1 (Homo sapiens) + Protein phosphatase EYA2 (Homo sapiens), … | AlphaScreen GST-Six1/His-Eya2 binding, biochemical; active compounds read low | activity change, % (concentration not given with the values); in the data active = activity change below about -65%; inconclusive = mostly about -30% to -63%
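Homogeneous AlphaScreen proximity assay pairing GST-Six1 with His-tagged Eya2 (added as 5X mix: 250 nM and 500 nM) in 50 mM Tris pH 8.0, 300 mM NaCl, 1 mM TCEP. Glutathione donor and nickel acceptor beads; 1 h, 37 °C, dark.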
IL-1B inflam inh: qHTS for Inhibitors of Inflammasome Signaling: IL-1-beta AlphaLISA Primary Screen. THP-1 LPS/ATP IL-1B secretion, AlphaLISA, 16 h; active compounds read low. activity change, % at 57.5 µM. hit rate 4.7% among 360,000. AID 743279, 2014; in the data active = activity change below about -50%; inconclusive = mostly about -30% to -49%
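THP-1 cells pretreated 1 hr with compounds (up to 57.5 uM final), then stimulated with LPS (250 ng/mL final) plus ATP (1.25 mM final); secreted IL-1B measured by AlphaLISA after 16 hr, decreased signal indicating inhibition.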
TDP1 inh: qHTS Assay for Inhibitors of Tyrosyl-DNA Phosphodiesterase (TDP1) | Tyrosyl-DNA phosphodiesterase 1 (Homo sapiens), Q9NUW8 | recombinant TDP1, AlphaScreen DNA substrate cleavage | Potency, µM (doses to about 130 µM), for inactives: at the highest dose activity change, negative = inhibition, usual class: inhibitors | hit rate 0.28% among 350,000; note: potency is the fitted concentration of half-maximal effect; nearly all actives have a fitted effect of over 40% in size
Target sequence (Q9NUW8 whole entry, looked up): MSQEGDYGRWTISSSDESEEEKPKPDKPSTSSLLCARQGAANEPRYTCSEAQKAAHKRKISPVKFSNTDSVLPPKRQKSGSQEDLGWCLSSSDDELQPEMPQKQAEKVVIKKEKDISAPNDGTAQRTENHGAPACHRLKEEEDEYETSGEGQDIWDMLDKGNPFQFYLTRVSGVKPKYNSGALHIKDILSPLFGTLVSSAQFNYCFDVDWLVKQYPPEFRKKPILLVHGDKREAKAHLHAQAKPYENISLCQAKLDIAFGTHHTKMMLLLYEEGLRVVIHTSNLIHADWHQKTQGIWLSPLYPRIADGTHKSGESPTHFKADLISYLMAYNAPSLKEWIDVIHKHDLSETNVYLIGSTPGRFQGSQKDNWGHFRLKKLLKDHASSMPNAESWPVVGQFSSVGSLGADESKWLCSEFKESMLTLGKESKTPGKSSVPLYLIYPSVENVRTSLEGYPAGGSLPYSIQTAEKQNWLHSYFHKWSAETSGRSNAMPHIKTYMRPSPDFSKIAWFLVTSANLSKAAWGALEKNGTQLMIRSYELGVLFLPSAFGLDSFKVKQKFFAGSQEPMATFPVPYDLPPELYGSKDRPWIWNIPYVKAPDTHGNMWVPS
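Steps: enzyme plus compound, 15 min RT; add biotin/phosphotyrosine-FITC oligonucleotide (15 nM final), react 5 min; add donor/acceptor beads (10 ug/ml final), 10 min; read AlphaScreen. Tdp1 at 1 nM final.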
TDP1 cell noCPT: qHTS for Inhibitors of human tyrosyl-DNA phosphodiesterase 1 (TDP1): qHTS in cells in absence of CPT; DT40 Tdp1-/- hTDP1 cells, no CPT, ATP luminescence, 48 h; hit rate 15% among 420,000; Potency, µM (titrated, usually from 46.2 µM), inactives show top-dose activity change, negative = growth inhibition, usual class: inhibitors; note: potency is the fitted concentration of half-maximal effect; nearly all actives have a fitted effect of over 55% in size
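Compound effects on proliferation are scored in DT40 Tdp1-/-;hTDP1 cells in the absence of CPT. ATP levels (CellTiter-Glo luminescence) are recorded after a ≥48 hr, 37 °C incubation.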
TDP1 cell CPT: qHTS for Inhibitors of human tyrosyl-DNA phosphodiesterase 1 (TDP1): qHTS in cells in presence of CPT | Potency, µM (series often up to 46.2 µM), for the others: top-dose activity change, negative = growth inhibition, most hits filed as inhibitors | hit rate 12% among 420,000 | chicken DT40 Tdp1-/-;hTDP1 cells + 20 nM CPT, ATP luminescence, 48 h; note: potency is the fitted concentration of half-maximal effect; nearly all actives have a fitted effect of over 55% in size
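Cell growth measured by CellTiter-Glo luminescence after a minimum 48 h, 37 C compound exposure with 20 nM CPT in Tdp1-knockout DT40 cells stably expressing hTDP1, seeded 400/well; qHTS titration format.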
CtBP-E1A inh: qHTS Assay for Inhibitors of the CtBP/E1A Interaction; CtBP / adenovirus E1A interaction (AlphaScreen); hit rate 0.49% among 340,000; AID 651724, 2012; AlphaScreen GST-E1A/His-CtBP binding, 1536-well; active compounds read low; activity change, % (test concentration not listed); in the data active = activity change below about -65%; inconclusive = mostly about -30% to -63%
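In 5 uL wells, 23 nL compound meets equimolar GST-E1A and His-CtBP (5X stock 125 nM each) for 2 h, 37 °C. Beads (5X, 50 ug/mL) then 1 h, 37 °C, dark.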
Active calls of the source: *; ? = inconclusive; . = no result shown; ! = a repeat was not active; [ ] = remark or other dose. Sampled rows, rich in hits. Any-hit rate of the full collection: about 18%. Unless noted, calls come from the whole dose curve; as a rule, active = well fitted curve in the direction sought with a large enough effect; inconclusive = small, poorly fitted or top-dose-only effect, or another doubt; inactive = no such curve, though single readings can be large; an effect the other way counts as inactive or inconclusive. % is set by controls: 0 for no effect and ±100 for the full control effect.

SMILES	Six1-Eya2 inh	IL-1B inflam inh	TDP1 inh	TDP1 cell noCPT	TDP1 cell CPT	CtBP-E1A inh
Cc1cc(C)c2sc(N(CCN(C)C)C(=O)c3c(F)cccc3F)nc2c1	-11	-71*	5%	?	-29%	-23
O=C1OCCN1c1c(-c2ccccc2)c(N2CCOCC2)nc2ccccc12	3	16	.	15µM*	12µM*	8
CC(C)C(N)c1csc(NC(=O)Nc2cccc(Cl)c2)n1 (stereo unspecified)	-8	?	.	21µM*	?	-13
Cc1ccc(Nc2nc(C(=O)N3CCC(C(=O)NCc4ccccc4)CC3)cs2)cc1	-16	?	.	?	-25%	0
COc1ccc(-c2nn(-c3ccccc3)cc2/C=N/N=C(N)N)cc1OC	-15	?	8%	13µM*	23µM*	9
CCOc1ccccc1CNC(=O)C1CCN(S(=O)(=O)c2ccc3[nH]c(=O)ccc3c2)CC1	.	.	0%	-1%	3%	.
Cc1ccc(N2CCN(C(=S)c3ccc(-c4ccccc4[N+](=O)[O-])o3)CC2)cc1	?	-21	10%	?	?	?
COc1ccc(-c2cnnn2-c2ccc(NC(=O)c3ccco3)cc2)cc1OC	2	-1	4%	-6%	-5%	1
O=C(Nc1ccn(CCCNCCc2ccccn2)c(=O)n1)OCc1ccccc1	-5	-2	.	-1%	0%	-4
Cc1c(C(=O)N2CCCCCC2)c(S(=O)(=O)Nc2ccc(OC(F)(F)F)cc2)c(C)n1C	.	.	11%	16µM*	23µM*	.
Cc1ccc(SC2=C(N(C)C)C(=O)c3ccccc3C2=O)cc1	-84*	-64*	.	5.2µM*	4.6µM*	-86*
Cc1c(C(=O)Nc2ccc(S(=O)(=O)N(C)C3CCN(C)CC3)cc2)oc2c(Cl)cccc12	-10	-96*	.	?	?	-2
Cc1c(C(=O)OC/C(O)=C(\C#N)c2nc3ccccc3[nH]2)oc2ccc(Br)cc12	7	34	.	?	-26%	-6
O=C(c1ccc2nc[nH]c2c1)N1CCN(c2cccc(Cl)c2)CC1	-6	-11	5%	-15%	?	5
CCN1C(=O)[C@H]2[C@@H](c3ccc(C)cc3)N3C(=O)N(c4ccc(C(F)(F)F)cc4)C(=O)[C@@]3(CC(C)C)[C@H]2C1=O	3	2	.	16µM*	?	0
O=C(N[C@@H](Cc1ccccc1)C(=O)N1CCC2(CC1)NCCc1[nH]cnc12)c1cccc(Br)c1	-1	?	5%	6.5µM*	10µM*	-8
Cc1ccccc1C1N=C2Oc3ccccc3C=C2C(=O)N1 (stereo unspecified)	5	-5	.	5.8µM*	6.5µM*	-20
Cc1[nH]c(=O)[nH]c1C(=O)CCCCC(=O)OCC(=O)Nc1ccccn1	-1	-114*	8%	14%	1%	-9
NS(=O)(=O)c1ccc(NC(=O)c2ccc3c(c2)CCN3S(=O)(=O)c2ccccc2)cc1	-2	-4	-2%	10µM*	23µM*	-3
CC1(C)SC2c3ccccc3C(=O)N2[C@@H]1C(=O)NC1CCCC1 (stereo partly specified)	2	10	3%	?	-2%	8
CC(=O)Nc1ccc(OCc2ccc(S(=O)(=O)Cc3ccccc3)cc2)cc1	2	13	-6%	?	-10%	.
O=C(c1ccco1)N1CCN(c2ncnc3sc4c(c23)CCC4)CC1	-25	0	.	20µM*	?	?
COc1ccc(C2c3[nH]c4ccccc4c3CCN2C(=O)c2ccc(=O)n(C)n2)c(F)c1 (stereo unspecified)	-5	67	8%	?	-14%	0
CSc1ccccc1NC(=O)COc1ccc(Cl)cc1C	34	9	-3%	?	?	33
Cc1ccc(NC(=O)COC(=O)C2COc3ccccc3O2)cc1 (stereo unspecified)	20	40	-3%	21%	-2%	0
SMILES	Six1-Eya2 inh	IL-1B inflam inh	TDP1 inh	TDP1 cell noCPT	TDP1 cell CPT	CtBP-E1A inh
O=[N+]([O-])c1ccc(Oc2ccc(S(=O)(=O)Nc3ccccc3)cc2)cc1	-16	-72*	0%	10µM*	?	0
Cc1cccc(C(=O)NCC(=O)N2CC=C(c3ccccc3)CC2)c1	-8	15	1%	?	?	.
CCc1ccc2nc(NC(=O)C3CCN(c4ncnc5sc(C)c(C)c45)CC3)sc2c1	-3	31	0%	?	?	.
COCCNC(=O)CSc1nc2cc(OC)c(OC)cc2c(=O)n1CCC1=CCCCC1	7	28	-7%	-18%	-15%	-9
CCOC(=O)CCN1C(=O)[C@H]2[C@H]3[C@H](O)[C@H](O)C/C(=N/O[C@@H]4O[C@@H](COC(C)=O)[C@@H](OC(C)=O)[C@@H](OC(C)=O)[C@H]4OC(C)=O)[C@H]3CC[C@@H]2C1=O	.	.	3%[21 µM]	.	.	.
COC(=O)c1c(-c2ccc(N(C)C)cc2)sc2ccc(OC)cc12	42	39	-3%	13µM*	?	31
COc1ccccc1C=NNc1nc(C)cc(=O)[nH]1	-1	63	.	3%	5%	-10
COc1ccc(-c2cc(C(=O)Nc3ccccc3N3CCOCC3)c3ccccc3n2)cc1OC	-10	-52*	8%	4.6µM*	7.3µM*	0
CN(C(=O)c1cccc(NC(=O)Cc2ccc(NC(=O)C3CCCN(C(=O)C4CCCC4)C3)cc2)c1)C1CCCC1 (stereo unspecified)	-4	5	.	?	?	-1
Cc1cc(NC(=O)CN2CCN(c3cccc(Cl)c3)CC2)no1	-23	38	4%	-18%	-6%	14
CC(C)(C)OC(=O)N1CCC[C@H]1c1nnc(SC/C=C/c2ccccc2)o1	6	-15	6%	23µM*	?	6
CC(C)(C)c1ccc(OCC(=O)NNC(=O)CCc2ccccc2)cc1	3	19	4%	-10%	1%	3
COc1ccc(-c2nc(C#N)c(NC(C)c3ccccc3)o2)cc1OC (stereo unspecified)	-23	?	6%	16µM*	?	-8
